Screens (PubChem)
ssDAF12 agonist – S. stercoralis DAF-12 nuclear receptor activators, primary screen, cell-based, luminescence, HEK293, GRIP1 co-expression, lit1-tk-luc | Nuclear hormone receptor DAF-12 (Strongyloides stercoralis) | activation, % at 6.8 µM | HEK293 ssDAF-12/GRIP1 lit1-tk-luc reporter; % of 3 µM dafachronic acid response | hit rate 1% among 370,000;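 active means activation above the mean over all tested compounds plus 3 SD, cut at about 0.9% in these data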;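 further: 0% = DMSO-only wells and 100% = 3 µM delta7-dafachronic acid wells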
DAX1 inh-1 – DAX1 (NR0B1) inhibitors on StAR promoter, primary screen, cell-based, luminescence, SF-1 (NR5A1), full-length DAX-1; HEK293T StAR-luciferase reporter, SF-1/DAX-1 repression relief; inhibition, % at 6.8 µM; hit rate 1.1% among 370,000; AID 652010, 2013;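 active means inhibition above the mean over all tested compounds plus 3 SD, cut at about 3.6% in these data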;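 further: 0% = DAX-1 cells with DMSO and 100% = cells lacking DAX-1 with DMSO; higher inhibition means more luminescence from relief of DAX-1 repression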
DAX1 inh-2 – DAX1 (NR0B1) inhibitors, primary screen, cell-based, HEK293, Gal4-DAX1, luciferase luminescence. Nuclear receptor subfamily 0 group B member 1 (Homo sapiens), P51843. HEK293 Gal4-DAX1 luciferase reporter. inhibition, % at 6.75 µM. hit rate 0.99% among 340,000;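 active means inhibition above the mean over all tested compounds plus 3 SD, cut at about 4.2% in these data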;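 further: 0% = DAX1-transfected cells with DMSO and 100% = empty-vector control cells with DMSO; inhibition shows as a rise in luminescence from relieved DAX1 repression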
Target sequence (P51843 207-470 limits assumed): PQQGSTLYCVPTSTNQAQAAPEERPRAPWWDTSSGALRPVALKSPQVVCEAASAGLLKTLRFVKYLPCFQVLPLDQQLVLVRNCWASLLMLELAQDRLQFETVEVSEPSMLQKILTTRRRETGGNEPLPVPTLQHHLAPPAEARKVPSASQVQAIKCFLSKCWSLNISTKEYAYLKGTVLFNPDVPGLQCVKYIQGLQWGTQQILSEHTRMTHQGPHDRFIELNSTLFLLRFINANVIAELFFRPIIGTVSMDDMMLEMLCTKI
hgDAF-12 ag – H. glycines DAF-12 receptor agonists, primary screen, cell-based, luminescence, HEK293, GAL4 fusion, UAS-luciferase. activation, % at 6.8 µM. hit rate 1.8% among 370,000. Nuclear hormone receptor DAF-12 (Heterodera glycines), GAL4 fusion. HEK293 GAL4-hgDAF12 UAS-luciferase reporter, agonist luminescence; normalized to butyrate control;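 active means activation above a cutoff set at the mean of all screened compounds plus 3 SD, cut at about 10% in these data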;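 further: 0% = DMSO wells and 100% = sodium butyrate wells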
hcDAF-12 act – H. contortus DAF-12 nuclear receptor activators, primary screen, cell-based, luminescence, HEK293, lit1-tk-luc reporter. HEK293 hcDAF-12 lit1-tk-luc reporter; 0% DMSO, 100% Δ7-dafachronic acid. activation, % at 6.8 µM. hit rate 1.4% among 370,000. AID 652067, 2013;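 active means activation above the mean of all tested compounds plus 3 SD, cut at about 5.5% in these data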;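 further: 100% = response to 3 µM Δ7-dafachronic acid high control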
hgDAF12 ag – H. glycines DAF-12 receptor agonists, confirmation, cell-based, luminescence, HEK293, GAL4-LBD fusion; shares compounds with hgDAF-12 ag; HEK293 GAL4-hgDAF12 luciferase reporter, agonist mode; percent of butyrate response; activation, % at 6.8 µM; hit rate 80% among 3,300;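 active means mean activation over triplicate wells above the hit cutoff derived from the earlier primary screen, cut at about 11% in these data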;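 further: 0% = DMSO low control and 100% = 2 mM sodium butyrate high control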
LXR ag 2 – LXR agonists, Gal4 luciferase reporter, confirmation, counter-screen for hgDAF-12 agonist project, cell-based, luminescence, HEK293, H. glycines campaign; shares compounds with hgDAF-12 ag; 24 h; AID 743051, 2013; 3,300 tested, under 10 active; activation, % at 6.8 µM;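 active means mean activation of the triplicate above a set limit carried over from the primary screen, none filed active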
Target sequence (P55055 whole entry, looked up, the tested form may be a part): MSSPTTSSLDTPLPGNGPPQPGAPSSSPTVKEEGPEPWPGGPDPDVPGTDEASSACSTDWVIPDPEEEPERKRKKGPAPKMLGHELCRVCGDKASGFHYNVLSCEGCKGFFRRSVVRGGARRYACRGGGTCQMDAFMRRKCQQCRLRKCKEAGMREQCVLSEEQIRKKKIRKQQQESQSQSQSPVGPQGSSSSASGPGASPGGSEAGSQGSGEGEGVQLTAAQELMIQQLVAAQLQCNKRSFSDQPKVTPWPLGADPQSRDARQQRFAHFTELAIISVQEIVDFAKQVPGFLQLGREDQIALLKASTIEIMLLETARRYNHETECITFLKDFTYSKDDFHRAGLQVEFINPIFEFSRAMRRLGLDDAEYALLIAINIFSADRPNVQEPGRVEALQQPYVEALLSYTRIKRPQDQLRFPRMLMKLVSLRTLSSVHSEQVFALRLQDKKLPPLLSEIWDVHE
* marks the source's active call; other numbers are inactive results; . = no result shown. Sampled rows, rich in hits. Any-hit rate of the full collection: about 4.1%.

SMILES | ssDAF12 agonist | DAX1 inh-1 | DAX1 inh-2 | hgDAF-12 ag | hcDAF-12 act | hgDAF12 ag | LXR ag 2
CCCCOC(=O)Nc1ccc(N2CCCCC2)cc1 | -0.2 | 3.5 | 1.2 | 13.4* | 3.7 | 13.4* | 0.7
Cc1cc(N2CCOCC2)ccc1/C=C1/SC(=O)NC1=O | 0.2 | 1.1 | 1.2 | 15.7* | 5.2 | 8.6 | 0.3
COc1ccc(OC)c(C(=O)CSc2nnnn2C)c1 | -0.8 | 1.1 | 0.4 | -0.9 | -1.9 | . | .
CCOC(=O)c1ccc(NC(=O)CSc2nnc(SCc3cccc4ccccc34)s2)cc1 | -1.2 | 0.0 | . | 3.1 | 1.6 | . | .
Cc1ccc(NC(=O)c2cc(C)on2)cc1 | -1.1 | 1.9 | 0.3 | 15.3* | 0.3 | 9.5 | 0.5
CCS(=O)(=O)Nc1c(C(=O)OC)[nH]c2ccccc12 | -0.1 | 0.4 | -0.3 | -2.2 | 3.4 | . | .
Cc1cc2c(nc1C)CCCN2S(=O)(=O)c1cccs1 | -1.1 | 0.3 | . | -0.9 | 0.3 | . | .
O=C(Nc1ccc(-c2cn3ccsc3n2)cc1)C1CCCC1 | 0.1 | 2.6 | 0.7 | 16.2* | 3.1 | 18.1* | 0.7
O=C(c1ccc(Cl)cc1)c1coc2ccc(O)cc12 | -0.1 | 3.5 | 3.2 | 17.5* | 3.1 | 18.4* | 1.0
CCn1c(NCc2cccs2)nc2ccccc21 | -1.1 | -0.5 | 0.7 | -0.1 | -0.7 | . | .
CCC(=O)Nc1ccccc1C(=O)OCC(=O)c1ccccc1 | 1.3* | 3.7* | 3.8 | 16.4* | -2.2 | 17.3* | 0.7
CCOC(=O)C1(Cc2ccccc2Cl)CCN(C(=O)c2cnccn2)CC1 | -0.2 | 2.4 | 1.9 | 16.2* | 0.9 | 11.0* | 0.3
O=C(CCSc1ccccn1)Nc1ccc(Br)cc1 | 1.1* | 2.5 | 1.2 | 13.6* | 2.0 | 11.3* | 0.5
COCc1c(C(=O)OCC(=O)NCc2ccco2)oc2ccccc12 | -1.1 | -0.3 | -0.2 | 2.2 | 0.9 | . | .
COC(=O)C1=C(C)N(Cc2cccc(C(F)(F)F)c2)C(=NCc2cc(OC)c(OC)c(OC)c2)NC1c1ccccc1C(F)(F)F (stereo not given) | -1.2 | 0.6 | . | 3.0 | 1.9 | . | .
O=C(NCc1ccccc1)N1CCN(Cc2nc3ccccc3c(=O)[nH]2)CC1 | -0.6 | -0.4 | . | 0.6 | -3.7 | . | .
COc1cccc(C(=O)NC(=O)Nc2cc(C)[nH]n2)c1 | -0.5 | 3.2 | 8.1* | 14.9* | 4.4 | 14.2* | 0.6
N/C(=N\OC(=O)Cc1ccccc1)c1ccccc1Cl | 0.4 | 1.8 | -0.9 | 13.7* | 3.5 | 6.0 | 0.2
O=C(c1cc2ncccn2n1)N1CCc2c([nH]c3ccccc23)C1c1ccccc1F (stereo not given) | 0.3 | 0.8 | 0.7 | -0.2 | 2.2 | . | .
CC(C)c1ccc(/C=C/C(=O)N2CCCCCC2)cc1 | -1.7 | -0.1 | -2.3 | -2.9 | -2.5 | . | .
O=C(Nc1cccc2ccccc12)OCc1ccccc1 | -0.2 | 1.0 | 1.1 | 16.9* | 2.6 | 6.0 | 0.1
O=C(CSc1nnc(NC(=O)c2ccccc2Cl)s1)Nc1ccc2c(c1)oc1ccccc12 | 0.0 | 1.5 | . | 14.5* | 4.3 | 10.9* | 0.5
COc1ccc(-c2cn3nc(C)c(C)nc3n2)cc1OC | -0.1 | 2.5 | 1.2 | 1.5 | 0.7 | . | .
COc1cccc(NC(=O)Nc2ccc3nsnc3c2)c1 | -0.2 | 1.5 | 2.4 | 14.0* | 1.1 | 11.0* | 0.5
O=C(CCc1ccccc1)N[C@H]1[C@H](OCc2ccccc2)CCC[C@@]12C(=O)N(Cc1ccccc1)c1ccc(-c3ccsc3)cc12 | -1.6 | -1.4 | . | 4.5 | -1.9 | . | .
SMILES | ssDAF12 agonist | DAX1 inh-1 | DAX1 inh-2 | hgDAF-12 ag | hcDAF-12 act | hgDAF12 ag | LXR ag 2
CCCCCCn1cnc2c(oc3nc4c(cc32)CCCC4)c1=O | -1.1 | 0.6 | -1.3 | 7.5 | 0.2 | . | .
Cc1ccc2nc(-c3ccc(NC(=O)CN4C(=O)NC(C)(c5ccc(OC(F)F)cc5)C4=O)cc3)sc2c1 (stereo not given) | -0.3 | 2.5 | -1.4 | 15.3* | 5.8* | 14.4* | 0.6
Cc1cc(C)n2c(SCC(O)=C(C#N)c3nc4ccccc4[nH]3)nnc2n1 | -1.4 | -0.1 | 0.0 | -0.7 | 1.0 | . | .
CCn1c(C)nc2cc(C(=O)N/N=C/c3ccccc3C)ccc21 | -0.1 | 3.1 | 0.6 | 13.6* | 2.6 | 13.7* | 0.7
COc1ccc(S[C@]2(C(=O)N3CCOCC3)CC(=O)N[C@@H]2c2ccc(OC)cc2)cc1 | -1.0 | -1.4 | . | -3.3 | -0.2 | . | .
Cc1ccc(C(=O)Nc2ccc(SC(F)F)cc2)s1 | -0.5 | 4.2* | 2.5 | 19.7* | 5.3 | 12.7* | 0.6
COc1ccc(/C(C)=N\NC(=O)c2ccco2)cc1 | -0.6 | 3.5 | . | 23.6* | 3.4 | 9.6 | 0.3
CCN(CC)C1CCN(C(=O)c2cc(COc3ccccc3SC)on2)C1 (stereo not given) | -1.8 | -0.2 | 0.7 | 0.2 | -0.4 | . | .
O=C(Nc1ccccc1F)c1ccc(CSc2ncccn2)cc1 | 0.1 | 2.9 | 0.5 | 16.4* | 4.0 | 14.7* | 0.6
CC(=O)c1ccc(NC(=O)NC2CCCCN(Cc3ccc(Cl)cc3)C2=O)cc1 (stereo not given) | -1.1 | -1.7 | . | 0.1 | -2.7 | . | .
C[C@@H]1COc2cccc(N3CCCC3)c2S(=O)(=O)N1 | -1.0 | -0.2 | . | 1.4 | -1.8 | . | .
CCCCN1CC(COCc2ccccc2)Oc2cccc(N3CCCCC3)c2S1(=O)=O (stereo not given) | -0.9 | 1.2 | . | 0.1 | 1.1 | . | .
O=C(N1CCOCC1)N1CC[C@H]2[C@H](CCCN2Cc2ccccc2)C1 | -1.3 | -0.5 | . | -0.3 | -1.8 | . | .
O=C(NCc1ccco1)c1cc(-c2cccs2)on1 | -0.8 | 0.6 | 3.3 | 23.3* | 3.4 | 21.8* | 0.2
O=C(CSc1nnc2ccccn12)N1CCc2ccccc2C1 | -0.2 | 1.2 | 1.2 | 3.5 | 0.8 | . | .
O=C(/C=C(\Nc1ccc(Cl)c(C(F)(F)F)c1)c1ccccc1)c1ccccc1 | -0.8 | 1.3 | . | 1.7 | 0.2 | . | .
CCOC(=O)[C@]12CCCC=C1N(Cc1ccc(OC)cc1)C(=O)[C@@H]2CC(=O)NCC12CC3CC(CC(C3)C1)C2 | -0.9 | -1.7 | . | -0.5 | -2.8 | . | .
COc1ccc(S(=O)(=O)c2ccc(OC)cc2)cc1 | -1.3 | -1.1 | 0.0 | -1.3 | 0.3 | . | .
O=C(On1c(-c2ccccc2)nc2ccccc2c1=O)c1ccco1 | -0.5 | 0.2 | 1.3 | 4.3 | 0.8 | . | .
Cc1ccc(NC(=O)c2ccc(Cl)c(N3C(=O)C=CC3=O)c2)cc1 | 0.5 | 3.8* | 2.6 | 13.5* | 3.4 | -0.1 | 0.0
